Test results published in PubChem BioAssay AID687014 (The Scripps Research Institute Molecular Screening Center, 2013).
Hit rate of the full screen: of about 370,000 compounds, about 6,800 (1.8%) were called active. The sample as a whole holds a higher share of actives than the screen did. Values without a mark were called inactive.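 The calls were made as follows: active = activation above a cutoff set at the mean of all screened compounds plus 3 SD (cut at about 10% in these data); inactive = the rest.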

Tested on: Nuclear hormone receptor DAF-12 (Heterodera glycines), GAL4 fusion
Experiment: hgDAF-12 GAL4 fusion reporter activation – cell-based, luminescence, HEK293, UAS-luciferase, primary screen (AID 687014);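 also: 0% = DMSO wells and 100% = sodium butyrate wells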
Details: HEK293 GAL4-hgDAF12 UAS-luciferase reporter, agonist luminescence; at 6.8 µM; hits give high values; normalized to butyrate control

Row | Compound | activation
1 | CCOC(=O)C1=C(C)NC2=C(C(=O)CC(C)(C)C2)C1c1ccc2c(c1)OCO2 (stereo not given) | -2.39%
2 | COC(=O)c1ccc(-c2noc(CN(Cc3ccccn3)CC3CCCO3)n2)cc1 (stereo not given) | 1.07%
3 | CCc1c(C)nc2cc(C)[nH]n2c1=O | -1.41%
4 | C/C(=N\NC(=O)OC(C)(C)C)c1ccc[nH]1 | 13.9% (active)
5 | C#CCCN([C@H](C(=O)OC)C(C)C)S(=O)(=O)c1ccc(F)cc1Br | 2.22%
6 | CC(=NCC1CCCO1)c1c(O)[nH]c(=O)[nH]c1=O (stereo not given) | -2.34%
7 | CC(C)c1cccc(-c2csc(C(O)c3ccccc3)n2)c1 (stereo not given) | 5.67%
8 | O=C(OCC#CCSc1nnc(-c2ccco2)o1)c1ccc(F)cc1 | -3.04%
9 | CC(=O)c1cc(C#N)c(SCC(=O)C(C)(C)C)nc1C | 27.1% (active)
10 | C/C(=N\NC(=S)Nc1ccc(C)cc1)c1cc2ccccc2o1 | 0.54%
11 | COC(=O)C1=C(C)N(Cc2ccc(C(F)(F)F)cc2)C(=NCc2ccc(C(F)(F)F)cc2)NC1c1cccc(Cl)c1 (stereo not given) | 6.59%
12 | COC(=O)c1c(NC(C)=O)sc(C(=O)Nc2ccccc2OC)c1C | -3.24%
13 | COc1ccc(C2Nc3ccccc3C(=O)N2Cc2cccs2)cc1COc1c(C)cccc1C (stereo not given) | 1.89%
14 | Nc1ncnc2c1ncn2[C@@H]1O[C@H](C(=O)N2CCSC2)[C@@H](O)[C@H]1O | -0.23%
15 | COc1ccc(C2Nc3ccccc3C(=O)N2c2ccc(Cl)cc2)cc1Cn1cc([N+](=O)[O-])cn1 (stereo not given) | 15.2% (active)
16 | Cc1ccc(C2NC(C(=O)O)CS2)cc1 (stereo not given) | -0.05%
17 | CC(C)C(=O)Nc1ccc2c(c1)oc1ccccc12 | 12.2% (active)
18 | CC1(C)N=C(N)NC(Nc2ccc(Cl)cc2)=N1 | -2.03%
19 | COC(=O)[C@]12C[C@H](CC(=O)NCc3cccc(C(F)(F)F)c3)C(=O)N(Cc3ccc4c(c3)OCO4)C1=C[C@H](COCc1ccccc1)O[C@@H]2C | 1.05%
20 | Cc1c(C(C)c2ccccc2O)[nH]c2ccccc12 (stereo not given) | 2.99%
21 | Cc1cc(Br)cn2c(Cc3ccccc3C(F)(F)F)c(-c3ccc(C#N)cc3)nc12 | -0.23%
22 | CCOC(=O)C1=C(C)c2ccccc2OC1C(=O)OCC (stereo not given) | 12.1% (active)
23 | O=S1(=O)c2c(cccc2N2CC[C@H](O)C2)O[C@@H]2CCN1C2 | -2.37%

Row | Compound | activation
24 | O=S1(=O)c2ccc(Br)cc2OC[C@H](Cc2ccccc2)N1Cc1cn(Cc2ccccc2)nn1 | -1.13%
25 | Cc1cccc(CN2CCN(C3CN(Cc4cn(Cc5cc(C)cc(C)c5)nn4)S(=O)(=O)C3)CC2)c1 (stereo not given) | -3.8%
26 | Cc1c(Cl)c([N+](=O)[O-])nn1Cc1ccc(C(=O)N/N=C\c2cc(Cl)ccc2O)o1 | 0.23%
27 | N/C(=N\OC(=O)Cc1ccc([N+](=O)[O-])cc1)c1ccccn1 | 5.64%
28 | COc1cccc(C(=O)Nc2cc3c(cc2Br)OCCCO3)c1 | 13.2% (active)
29 | COc1cccc(CNCc2ccc3c(c2)OCO3)c1 | -0.87%
30 | CCOc1ccc(OCc2ccc(C(=O)N(C)c3ccccc3)o2)cc1 | -0.02%
31 | CCOC(=O)c1c(C)[nH]c(C2=NNC(=NC(C)COC)SC2)c1C (stereo not given) | 12.9% (active)
32 | O=C(Oc1cccc(NC2=NS(=O)(=O)c3ccccc32)c1)c1ccncc1 | -1.92%
33 | CCC1CCc2c(sc(NC(C)=O)c2C#N)C1 (stereo not given) | -1.78%
34 | O=C(Nc1cccc(Cl)c1N1CCOCC1)c1ccc2c(c1)OCCO2 | -1.47%
35 | O=C1NC[C@H](CCCCN2C[C@H](Cc3ccc(O)cc3)N(CCc3ccccc3)C(=O)C2=O)N(CCc2ccccc2)C1=O | -1.46%
36 | CCN(CC)S(=O)(=O)c1cc(C(=O)Nc2ccccn2)ccc1C | 12.3% (active)
37 | CCOC(=O)CC(NC(=O)C1c2ccccc2Oc2ccccc21)c1ccc(C)cc1 (stereo not given) | -2.51%
38 | Cc1ccc(C(=O)NNC2=Nc3cc([N+](=O)[O-])ccc3OC2)cc1 | 4.07%
39 | CCc1ccc(NC2Nc3cc(C)nn3S2)cc1 (stereo not given) | 19.2% (active)
40 | O=c1c2cc([N+](=O)[O-])ccc2nc2n1CCC2 | -2.97%
41 | CC(C)C(C#CC1CC1)N(Cc1ccc2c(c1)OCO2)C(N)=NC(=O)/C=C/c1cccc(C(F)(F)F)c1 (stereo not given) | 0.47%
42 | COc1ccc(/C=C2/C(=O)OCc3cc(OC)c(OC)cc32)c(OC)c1 | -3.92%
43 | Cc1ccc(NC(=O)CNCc2ccccn2)cc1S(=O)(=O)N(C)C | 3.01%
44 | O=C(COc1cccc(-n2cnnn2)c1)NCCC1=CCCCC1 | -1.74%
45 | O=C(COC(=O)c1cnc(Cl)c(Cl)c1)NCc1ccco1 | -3.41%
46 | CC(C(=O)N=Nc1c(O)n(C)c2ccc(Br)cc12)n1cnc2ccccc2c1=O (stereo not given) | 0.17%

Row | Compound | activation
47 | O=S(=O)(c1ccc(Br)cc1)c1nc(-c2ccccc2)oc1N1CCOCC1 | -0.08%
48 | Cc1cccc(NC(=O)Nc2ccc3c(c2)OCO3)n1 | 14.2% (active)
49 | Cc1cc(F)ccc1N1CCC(N2CCN(C)C(CCO)C2)CC1 (stereo not given) | 1.51%
50 | CCS(=O)(=O)n1nc(-c2ccc(OC)cc2)nc1SC | 2.82%
51 | COCCNC(=S)N(C)[C@H]1C[C@H]2c3[nH]c4ccccc4c3CCN2C[C@H]1[C@H](C)O | 0.91%
52 | COC(=O)Cc1nnn2c1[C@H](C)[C@H](c1ccccc1Br)OCC2 | -0.72%
53 | FC(F)(F)c1cccc(-c2nc3ccccc3n2C(c2ccccc2)c2nc3ccccc3[nH]2)c1 (stereo not given) | 10.7% (active)
54 | COC(=O)[C@]12C[C@H](CC(=O)NCCCCc3ccccc3)C(=O)N(Cc3ccc4c(c3)OCO4)C1=C[C@H](C(C)(C)C)O[C@@H]2C | 0.98%
55 | Cc1ccc(COc2ccc(/C=N/NC(=O)CN3CCCCC3)cc2)cc1 | 10.7% (active)
56 | CNC(=S)N1N=C(c2ccccc2)CC1c1ccc(Br)cc1 (stereo not given) | -1.01%
57 | CCOc1c(N2CCCCC2)c(=O)c1=O | -2.21%
58 | CCN(C(=O)[C@@H](C1CC1)[C@@H](O)c1ccc2ccccc2c1)c1ccccc1 | -0.8%
59 | CCOC(=O)C1CCN(C(=O)c2ccccc2N(C)S(=O)(=O)c2ccccc2)CC1 | 0.69%
60 | O=C(NCCCN1CCOCC1)c1ccccc1NS(=O)(=O)c1ccc(F)cc1 | -1.36%
61 | COC(=O)[C@]12C[C@H](CC(=O)NCc3ccccc3)C(=O)N(CCC3=CCCCC3)C1=C[C@H](C(C)(C)C)O[C@@H]2C | -0.89%
62 | Cc1ccnc(NC(=O)CNC(=O)c2ccccc2)c1 | 2.39%
63 | COc1ccc(C2=NN(C(=O)c3ccccc3C(=O)O)C(c3ccccc3O)C2)cc1 (stereo not given) | 16.4% (active)
64 | Cn1c(CNc2nc(-c3ccccc3)cs2)nnc1SCC(=O)c1ccccc1 | -0.81%
65 | Cc1ccc2nc(/C(C#N)=C\c3ccc(OC(=O)c4cccs4)cc3)[nH]c2c1 | 10.6% (active)
66 | Cc1cccc(N2CCN(C(=O)c3cccc(N4C(=O)C5C6C=CC(C6)C5C4=O)c3)CC2)c1C (stereo not given) | -1.08%
67 | O=C(Nc1ccc2oc(-c3ccccc3F)nc2c1)c1ccco1 | 14.8% (active)
68 | C[C@@H]1CN([C@@H](C)CO)C(=O)c2c(c3ccccc3n2C)-c2ccccc2CO[C@H]1CN(C)C(=O)C1CC1 | 0.34%
69 | Cc1cnc(NC(=O)c2ccc(Cl)nc2)s1 | 12.4% (active)

Row | Compound | activation
70 | CC(C)(C)c1ccc(C(=O)Nc2cc(Cl)c(Br)cc2C(=O)O)cc1 | -1.36%
71 | O=S(=O)(c1ccc(SCc2ccccc2)nc1)N1CCCCCC1 | 3.56%
72 | C/C(=N\Nc1ccc(S(N)(=O)=O)cc1[N+](=O)[O-])c1cccs1 | -0.57%
73 | C=CCN(C(=O)[C@@H](CCCC)[C@@H](O)c1ccc(Cl)cc1)c1ccccc1 | 1.69%
74 | CCC(CO)Nc1cccc2c1S(=O)(=O)N(Cc1cn(Cc3ccccc3C(F)(F)F)nn1)Cc1ccccc1O2 (stereo not given) | 0.2%
75 | Cc1ccc(CCNC(=O)c2ccc3nc4ccccc4c(=O)n3c2)cc1 | 3.9%
76 | CCOc1ncccc1C(=O)Nc1ccc2c(c1)OCCO2 | -3.84%
77 | COc1ccc(-c2cn3ccsc3n2)cc1 | 14.1% (active)
78 | COc1ccc(S[C@]2(C(=O)N(C)C)CC(=O)N(c3ccc(OC)cc3)[C@@H]2c2ccc(OC)cc2)cc1 | -1%
79 | COc1ccc(NC(=O)c2cc([N+](=O)[O-])ccc2NC(=O)CNC2CCCCC2C)c(OC)c1 (stereo not given) | 1.77%
80 | Cc1cccc(CN2CCC(n3nccc3NC(=O)c3ccccc3C)CC2)n1 | -0.95%
81 | O=S(=O)(NCCc1csc(-c2ccccc2)n1)c1cccnc1 | -0.11%
82 | N[C@@H](Cc1ccccc1)C(=O)N1CCOCC1 | 0.96%
83 | Fc1ccc2nc(COCc3nc4ccc(F)cc4[nH]3)[nH]c2c1 | 0.86%
84 | COc1ccc(-n2c(SCC(=O)Nc3ccc4cn[nH]c4c3)nnc2-c2cccnc2)cc1 | -0.21%
85 | O=C(CCCCCN1C(=O)C2C3C=CC(C3)C2C1=O)Nc1ccccn1 (stereo not given) | 2.03%
86 | Cc1cc(Cl)ccc1OCc1nc(-c2ccncc2)no1 | 14% (active)
87 | O=C(NCCc1c[nH]c2ccccc12)OCc1cn(-c2c(F)cccc2F)nn1 | -0.77%
88 | Cc1ccc(-c2nnc(SCC(=O)Nc3ccc(Oc4ccccc4)cc3)n2Cc2ccco2)cc1 | -0.14%
89 | C[C@H]1[C@H](c2ccccc2)Oc2cc(Br)ccc2S(=O)(=O)N1Cc1cccc(F)c1 | -2.03%
90 | COc1ccc2nc(SCC(=O)Nc3c(C)cc(C)cc3C)[nH]c2c1 | -0.27%
